Sampled rows, rich in hits. Any-hit rate of the full collection: about 19%.
Shiga toxin inh: inhibitors of Shiga toxin in Vero cells; AID 2315; hit rate 9.2% among 290,000; Vero cells, Shiga toxin protein synthesis inhibition reporter; inhibition, % at 38.7 µM; in the data active = inhibition mostly above about 28%, no sharp cut-off; inactive = mostly below about 43%
Pf growth 48h: inhibits P. falciparum growth in the first generation, 48 h; P. falciparum luciferase growth in erythrocytes, 48 h; Potency, µM (titrated, usually from 28.7 µM), usual class: inhibitors; hit rate 5.9% among 310,000; AID 504832
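Cell-based growth assay: transgenic P. falciparum expressing firefly luciferase, cultured in red cells within RPMI 1640 containing 0.5% w/v Albumax, 24 mM bicarbonate and gentamycin. A drop in luciferase activity indicates inhibition.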
CHX counter: affects cycloheximide protein synthesis inhibition readout, counter-screen. max response, %. hit rate 12% among 300,000. AID 2314. cell reporter, cycloheximide protein synthesis inhibition counterscreen; in the data active = max response mostly above about 13%, no sharp cut-off; inactive = mostly below about 14%; note: read at 38.3 µM for the half of the compounds with a filed dose
Pf growth 96h: inhibits malaria parasite growth, 96 h; P. falciparum luciferase reporter growth, 96 h; Potency, µM (top dose mostly 28.7 µM), hits mostly inhibitors; hit rate 6.9% among 320,000; AID 504834
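96 h incubation, 37 C, 5% CO2, of luciferase-reporter P. falciparum-infected RBCs (2% hematocrit, 0.05% parasitemia final) with test compounds; endpoint luminescence.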
LASV entry inh: inhibitors of Lassa virus binding or cell entry; Lassa virus pseudotype entry inhibition, cell reporter; hit rate 1.2% among 300,000; Potency, µM (top dose mostly 37.9 µM), hits mostly inhibitors; calls by dose curve; tested in HEK293 cells; note: nearly all actives have a fitted effect of over 50% in size
MARV entry inh: blocks Marburg virus binding to or entry into cells | Potency, µM (doses to about 37.8 µM), most hits filed as inhibitors | hit rate 1.8% among 300,000 | Marburg virus pseudotyped entry inhibition, cell reporter | AID 540276; calls by dose curve; tested in HEK293 cells
Each line names hits and unclear results; the compound was inactive in the other large screens. Unless noted, calls come from the whole dose curve; as a rule, active = well fitted inhibition curve with a large enough effect; inconclusive = small, poorly fitted or top-dose-only effect, or another doubt; inactive = no such curve, though single readings can be large or run the other way.

COc1ccc(C(=O)CC(=O)c2ccccc2O)cc1OC	Shiga toxin inh 78.8, Pf growth 48h inconclusive, CHX counter 34.2
Cc1ccc(OCC(=O)OCc2cc(=O)n3nc(-c4cccs4)sc3n2)cc1C	none (no result: Shiga toxin inh, Pf growth 48h, CHX counter, Pf growth 96h, MARV entry inh)
O=C(CCN1C(=O)C2C3C=CC(C3)C2C1=O)N1CCCCC1 (stereo unspecified)	Pf growth 48h inconclusive, Pf growth 96h inconclusive, LASV entry inh inconclusive
Cc1ccc(-c2cc(C(F)(F)F)n3ncc(-c4ccccc4)c3n2)cc1	none (no result: Shiga toxin inh, Pf growth 48h, CHX counter, Pf growth 96h)
COc1cccc(CNc2ccccc2O)c1OCc1ccccc1F	LASV entry inh inconclusive
Cc1ccc(-c2nc(CNC(=O)c3ccco3)cs2)cc1	Shiga toxin inh 84.6, Pf growth 96h inconclusive (no result: LASV entry inh, MARV entry inh)
CCN(c1ccc(NC(=O)COC(=O)c2ccc(C)s2)cc1)C(C)C	CHX counter 19
COc1ccccc1NS(=O)(=O)c1cccc(NC(=O)CCNC(=O)c2ccccc2OC)c1	Pf growth 48h 9.3µM, Pf growth 96h 12µM (no result: Shiga toxin inh, CHX counter, LASV entry inh, MARV entry inh)
Cn1c(Cn2c(=O)sc3ccccc32)nnc1SCC(=O)Nc1cccc(Cl)c1	Pf growth 96h inconclusive (no result: LASV entry inh, MARV entry inh)
COc1cccc(NC(=O)c2ccc(CN3CCOCC3)cc2)c1	CHX counter 22, MARV entry inh inconclusive
NNC(=O)c1ccc(S(=O)(=O)N2CCc3ccccc32)cc1	Pf growth 48h 12µM
CCC(=O)Nc1ccc(C(=O)CSc2nnc(-c3ccccc3F)n2CCc2ccccc2)cc1	LASV entry inh inconclusive
COc1ccc(-c2cc(C(=O)NCC3CCCO3)on2)cc1OC (stereo unspecified)	Pf growth 96h inconclusive (no result: LASV entry inh, MARV entry inh)
Cc1cc(C)cc(C(=O)NCC(=O)OCc2c(C)noc2C)c1	MARV entry inh inconclusive
Cc1cc(C)cc(OCC(=O)OCC(=O)Nc2ccc(Cl)cn2)c1	none
CCN1C(=NCc2cc(OC)c(OC)c(OC)c2)N[C@@H](c2cccc(F)c2)C(C(=O)OC)=C1C	Pf growth 48h 5.22µM, Pf growth 96h 10.4µM (no result: LASV entry inh, MARV entry inh)
O=C(O)CC1S/C(=N/N=C/C2CC=CCC2)NC1=O (stereo unspecified)	Pf growth 96h 5.86µM, MARV entry inh inconclusive
Cc1cccc(NC(=O)COc2ccc(/C=N\n3cnnc3)cc2)c1	Pf growth 96h inconclusive
COc1cc(-c2cc(C(=O)N3CCCCCC3)c3ccccc3n2)cc(OC)c1OC	Pf growth 48h inconclusive, Pf growth 96h inconclusive, LASV entry inh inconclusive (no result: Shiga toxin inh, CHX counter)
COC(=O)CCCNC(=O)CN1CC(c2ccccc2)CC1=O (stereo unspecified)	none
COc1ccccc1-c1cn[nH]c1-c1ccc(OCc2ccc([N+](=O)[O-])cc2)cc1O	Pf growth 48h inconclusive
CC(NS(=O)(=O)OCC(Cl)(Cl)Cl)c1ccc(Br)cc1 (stereo unspecified)	none (no result: LASV entry inh, MARV entry inh)
COc1ccc(CCN2CC(O)=C(c3nc(C)cs3)C2=N)cc1OC	none
CC(=O)c1cccc(NC(=O)CSCc2ccccc2)c1	Shiga toxin inh 71, CHX counter 39
COc1ccc(NS(=O)(=O)c2cccc(NC(=O)C3=NN(c4ccccc4)C(=O)CC3)c2)cc1	Pf growth 48h inconclusive, Pf growth 96h 7.4µM (no result: LASV entry inh, MARV entry inh)
CCCC1C(=O)Nc2ccccc2N1C(=O)c1ccc(C(C)(C)C)cc1 (stereo unspecified)	Pf growth 48h inconclusive, Pf growth 96h 9.3µM, LASV entry inh inconclusive, MARV entry inh inconclusive
O=C1NC(=O)/C(=C/c2ccc(-c3cc(C(=O)O)ccc3Cl)o2)S1	Pf growth 96h inconclusive (no result: LASV entry inh, MARV entry inh)
O=C(NCC(c1ccco1)N1CCN(c2ccccc2F)CC1)OCc1ccccc1 (stereo unspecified)	Pf growth 48h inconclusive, CHX counter 21, Pf growth 96h inconclusive
CN(C)S(=O)(=O)N1CCCC(C(=O)c2ccc(C(F)(F)F)cc2)C1 (stereo unspecified)	Pf growth 96h 0.83µM, MARV entry inh inconclusive
CCN1CCN(c2ccc(NC(=O)c3ccc4c(c3)[nH]c(=O)n4Cc3ccc(OC)cc3)cc2)CC1	Pf growth 48h inconclusive, Pf growth 96h 10.4µM, LASV entry inh inconclusive, MARV entry inh 7.94µM
CC1CCCN(CCCNC(=O)c2ccc3c(c2)N(Cc2ccc(F)cc2)C(=O)c2ccccc2S3=O)C1 (stereo unspecified)	Pf growth 48h 13.1µM, Pf growth 96h 11.7µM, LASV entry inh inconclusive, MARV entry inh inconclusive
CCOc1ccc(-c2cc(CCCC(=O)NCCc3ccc(OC)c(OC)c3OC)no2)cc1	Pf growth 48h inconclusive, MARV entry inh inconclusive
CC(/C=N/N1CCN(c2ccccn2)CC1)=C\c1ccccc1	Shiga toxin inh 46.7, CHX counter 22.8
COc1ccccc1NC(=O)CNc1ccc(F)c(Cl)c1	Pf growth 48h inconclusive, Pf growth 96h 15µM
CC[n+]1c(/C=C(\C)SC)sc2ccccc21	Pf growth 48h 0.294µM, Pf growth 96h inconclusive, LASV entry inh inconclusive
Cc1ccc(C(=O)c2coc3ccc(O)c(CN4CCN(C)CC4)c23)cc1	Shiga toxin inh 72.6, Pf growth 48h 3.7µM, CHX counter 14.9, MARV entry inh 23.1µM
Cc1ccc(-n2nc3c(c2NC(=O)c2ccco2)CS(=O)(=O)C3)cc1C	none
Cc1ccc(-n2nnnc2SC(C)C(=O)Nc2ccccc2-c2ccccc2)cc1 (stereo unspecified)	Pf growth 48h inconclusive, Pf growth 96h 9.3µM
N#Cc1c(N)n(CCOC(=O)c2cccc([N+](=O)[O-])c2)c2nc3ccccc3nc12	Pf growth 48h inconclusive, Pf growth 96h 8.28µM
N/C(Cc1ccc([N+](=O)[O-])cc1)=N\OC(=O)Cc1ccc(Cl)cc1	MARV entry inh inconclusive
CCOC(=O)c1ccc(NC(=O)C(C)Sc2nc(=O)cc(N)n2CCc2ccccc2)cc1 (stereo unspecified)	MARV entry inh 5µM (no result: Shiga toxin inh, Pf growth 48h, CHX counter, Pf growth 96h)
COc1ccc(C2SCCN2C(=S)Nc2cccc(C(F)(F)F)c2)cc1 (stereo unspecified)	Pf growth 48h 2.3µM, Pf growth 96h 9.3µM, LASV entry inh inconclusive
CCC(NC(=O)CCCc1ccccc1)c1ccccc1 (stereo unspecified)	Pf growth 96h inconclusive
CC1CCN(C(=O)CSc2nnc(-c3ccccc3Cl)o2)CC1	none (no result: Shiga toxin inh, Pf growth 48h, CHX counter, Pf growth 96h)
C/C(=N\NC(=O)c1cccc(S(=O)(=O)N2CCCC2)c1)c1cccs1	Shiga toxin inh 50, CHX counter 19 (no result: LASV entry inh)
CCSc1nnc(NC(=O)Cc2ccc(OC)c(OC)c2)s1	none
CCCn1c(C(C)Nc2nc(-c3ccc(Cl)c([N+](=O)[O-])c3)cs2)nc2cc(Cl)c(N3CCCCC3)cc21 (stereo unspecified)	Pf growth 48h inconclusive, Pf growth 96h inconclusive (no result: LASV entry inh, MARV entry inh)
O=C(CN(c1ccc2c(c1)OCCO2)S(=O)(=O)c1ccccc1)NCC1CCCO1 (stereo unspecified)	none (no result: Pf growth 96h)
N#Cc1ccc(CN2C(=O)NC3(CCCCCC3)C2=O)cc1	none
